Among the data in paper PMC12529666, “Dysregulation of AGO2-miRNA dynamics underlies the AGO2-associated Lessel–Kreienkamp syndrome” are binding signal values, retold here.

Holding throughout (experiment): RNA Bind-n-Seq (nitrocellulose filter binding and sequencing); miR-122 guide loaded in AGO2; 60 min incubation; 30 mM Tris pH 8.0, 100 mM potassium acetate, 2 mM magnesium acetate, 0.5 mM TCEP, 0.005% NP-40, 0.01 mg/ml yeast tRNA; 3 nM AGO2-miR-122, 100 nM RNA library; 60; high values mean tight binding
Settings in all cases: protein: recombinant; tags: His6 (N-terminal, pFastBac HTA)

The target in one assay is AGO2 L192P (Homo sapiens, UniProt Q9UKV8 1-859, L192P;S387D;S824A;S828D;S831D;S834A). In short, it runs like this:
(§1)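 His-tagged AGO2 was expressed in Sf9 insect cells by baculovirus, loaded with a synthetic guide RNA, and purified by Ni-NTA and a biotinylated capture oligo. Bound RNA was extracted, reverse-transcribed, barcode-amplified and Illumina-sequenced. Fold enrichment is each sequence's read fraction divided by its input-library read fraction.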

In a further assay the target is AGO2 A367P (Homo sapiens, UniProt Q9UKV8 1-859, A367P;S387D;S824A;S828D;S831D;S834A). Put shortly: as §1
Chain of AGO2 A367P (Q9UKV8 whole entry A367P/S387D/S824A/S828D/S831D/S834A): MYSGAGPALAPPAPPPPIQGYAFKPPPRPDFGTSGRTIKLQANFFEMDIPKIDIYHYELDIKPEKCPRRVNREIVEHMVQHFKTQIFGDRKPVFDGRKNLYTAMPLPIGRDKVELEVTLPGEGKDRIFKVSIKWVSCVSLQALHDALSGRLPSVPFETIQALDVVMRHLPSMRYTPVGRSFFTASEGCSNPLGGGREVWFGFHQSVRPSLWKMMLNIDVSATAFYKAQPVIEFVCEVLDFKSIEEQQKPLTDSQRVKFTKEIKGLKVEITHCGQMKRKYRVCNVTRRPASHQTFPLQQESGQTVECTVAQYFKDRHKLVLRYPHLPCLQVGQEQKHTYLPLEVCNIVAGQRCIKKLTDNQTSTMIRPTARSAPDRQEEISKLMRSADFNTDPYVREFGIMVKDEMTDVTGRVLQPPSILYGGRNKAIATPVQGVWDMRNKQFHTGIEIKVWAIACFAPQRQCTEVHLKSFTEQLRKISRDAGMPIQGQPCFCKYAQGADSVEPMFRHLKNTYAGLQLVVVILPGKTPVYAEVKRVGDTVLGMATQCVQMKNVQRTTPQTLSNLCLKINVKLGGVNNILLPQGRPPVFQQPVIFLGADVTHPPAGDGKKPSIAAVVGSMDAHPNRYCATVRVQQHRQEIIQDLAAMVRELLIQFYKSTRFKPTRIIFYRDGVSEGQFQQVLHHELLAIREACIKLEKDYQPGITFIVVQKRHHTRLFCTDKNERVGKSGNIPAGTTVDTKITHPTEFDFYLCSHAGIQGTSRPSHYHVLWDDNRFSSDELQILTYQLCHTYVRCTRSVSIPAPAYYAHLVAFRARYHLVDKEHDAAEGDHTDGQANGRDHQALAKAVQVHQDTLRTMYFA
A further assay has as its target AGO2 T357M (Homo sapiens, UniProt Q9UKV8 1-859, T357M;S387D;S824A;S828D;S831D;S834A). In short, it runs like this: as §1
For the next assay, the target named is AGO2 F182del (Homo sapiens, UniProt Q9UKV8 1-859, S387D;S824A;S828D;S831D;S834A;del182-182). In short, it runs like this: as §1
Chain of AGO2 F182del (Q9UKV8 other isoform, or with tags, fused parts or gaps S387D;S824A;S828D;S831D;S834A;del182-182): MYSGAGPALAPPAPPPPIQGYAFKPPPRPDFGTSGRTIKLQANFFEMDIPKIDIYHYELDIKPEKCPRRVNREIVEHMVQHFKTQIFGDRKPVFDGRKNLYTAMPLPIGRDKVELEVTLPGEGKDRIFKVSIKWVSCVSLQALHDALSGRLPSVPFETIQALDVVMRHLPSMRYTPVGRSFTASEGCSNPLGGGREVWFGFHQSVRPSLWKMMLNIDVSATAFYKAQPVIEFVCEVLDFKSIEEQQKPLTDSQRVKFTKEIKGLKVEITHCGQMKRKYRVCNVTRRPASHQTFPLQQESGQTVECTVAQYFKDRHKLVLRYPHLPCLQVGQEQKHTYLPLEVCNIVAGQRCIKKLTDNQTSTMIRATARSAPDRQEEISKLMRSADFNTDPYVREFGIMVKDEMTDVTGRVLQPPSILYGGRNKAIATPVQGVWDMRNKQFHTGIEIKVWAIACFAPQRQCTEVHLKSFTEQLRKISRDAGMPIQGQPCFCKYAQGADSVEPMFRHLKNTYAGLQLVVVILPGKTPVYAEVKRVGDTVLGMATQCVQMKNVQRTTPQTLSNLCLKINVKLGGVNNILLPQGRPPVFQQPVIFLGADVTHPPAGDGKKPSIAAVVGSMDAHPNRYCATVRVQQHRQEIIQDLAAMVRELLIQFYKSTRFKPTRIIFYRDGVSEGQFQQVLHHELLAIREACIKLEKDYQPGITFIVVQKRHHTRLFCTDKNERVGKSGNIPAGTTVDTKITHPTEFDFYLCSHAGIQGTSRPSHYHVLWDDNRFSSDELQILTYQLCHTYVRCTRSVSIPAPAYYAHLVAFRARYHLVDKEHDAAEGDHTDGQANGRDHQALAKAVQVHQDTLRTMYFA

Chain of AGO2 L192P (Q9UKV8 whole entry L192P/S387D/S824A/S828D/S831D/S834A): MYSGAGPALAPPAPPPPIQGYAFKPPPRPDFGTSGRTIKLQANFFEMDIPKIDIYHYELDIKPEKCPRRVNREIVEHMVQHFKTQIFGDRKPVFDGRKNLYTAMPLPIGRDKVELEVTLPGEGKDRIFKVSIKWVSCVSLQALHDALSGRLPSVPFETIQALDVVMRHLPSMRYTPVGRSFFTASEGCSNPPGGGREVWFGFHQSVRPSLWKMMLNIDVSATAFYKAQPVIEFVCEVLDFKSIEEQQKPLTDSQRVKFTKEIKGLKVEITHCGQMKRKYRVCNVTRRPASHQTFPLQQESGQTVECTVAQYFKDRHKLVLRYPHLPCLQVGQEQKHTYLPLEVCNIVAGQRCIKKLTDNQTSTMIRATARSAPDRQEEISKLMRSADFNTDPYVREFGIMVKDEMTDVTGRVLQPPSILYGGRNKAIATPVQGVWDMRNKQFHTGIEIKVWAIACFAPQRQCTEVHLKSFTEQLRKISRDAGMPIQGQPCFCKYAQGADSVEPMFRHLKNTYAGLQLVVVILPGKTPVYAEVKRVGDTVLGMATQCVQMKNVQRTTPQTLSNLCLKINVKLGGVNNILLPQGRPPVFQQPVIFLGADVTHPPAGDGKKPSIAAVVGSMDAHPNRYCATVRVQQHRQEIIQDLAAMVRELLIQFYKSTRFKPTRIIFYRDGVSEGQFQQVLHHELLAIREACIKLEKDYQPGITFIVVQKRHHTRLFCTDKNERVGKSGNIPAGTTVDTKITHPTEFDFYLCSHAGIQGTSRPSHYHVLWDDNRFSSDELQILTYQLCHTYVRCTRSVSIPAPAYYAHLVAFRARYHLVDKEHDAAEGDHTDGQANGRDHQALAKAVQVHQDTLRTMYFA
Chain of AGO2 T357M (Q9UKV8 whole entry T357M/S387D/S824A/S828D/S831D/S834A): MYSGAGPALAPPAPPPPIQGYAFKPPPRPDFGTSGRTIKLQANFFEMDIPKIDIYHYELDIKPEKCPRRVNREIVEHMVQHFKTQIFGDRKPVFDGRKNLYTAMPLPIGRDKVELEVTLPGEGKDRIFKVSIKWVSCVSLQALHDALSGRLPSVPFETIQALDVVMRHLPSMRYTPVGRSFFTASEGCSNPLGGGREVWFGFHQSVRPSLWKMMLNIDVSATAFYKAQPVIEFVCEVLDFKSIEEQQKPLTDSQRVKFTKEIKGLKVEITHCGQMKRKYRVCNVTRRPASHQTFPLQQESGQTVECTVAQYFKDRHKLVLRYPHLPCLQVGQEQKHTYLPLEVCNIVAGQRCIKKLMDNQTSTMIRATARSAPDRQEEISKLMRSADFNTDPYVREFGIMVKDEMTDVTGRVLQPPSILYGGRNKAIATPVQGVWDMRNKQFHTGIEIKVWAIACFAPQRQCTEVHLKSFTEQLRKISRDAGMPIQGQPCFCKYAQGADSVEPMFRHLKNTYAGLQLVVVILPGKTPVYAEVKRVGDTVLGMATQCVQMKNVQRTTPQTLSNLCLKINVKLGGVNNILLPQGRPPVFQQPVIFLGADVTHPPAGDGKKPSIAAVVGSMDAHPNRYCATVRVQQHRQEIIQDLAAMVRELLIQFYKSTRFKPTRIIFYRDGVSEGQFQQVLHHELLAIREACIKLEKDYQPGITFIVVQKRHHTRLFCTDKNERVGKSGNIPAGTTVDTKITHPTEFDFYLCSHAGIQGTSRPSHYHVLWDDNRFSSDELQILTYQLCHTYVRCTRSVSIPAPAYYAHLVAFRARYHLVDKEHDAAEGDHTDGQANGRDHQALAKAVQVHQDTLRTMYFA

B1: GTGCCCTA (ssRNA)
RNA 1: GAGUUCUACAGUCCGACGAUCCCAACGUGCCCUACACCUGGAAUUCUCGGGUGCCAA
RNA 2: UGGAGUGUGACAAUGGUGUUUG
DNA 1: GATCGTCGGACTGTAGAACTC
DNA 2: TTGGCACCCGAGAATTCCA
modifications: constant regions annealed to DNA blockers; guide miR-122 5' phosphate
For B1, the values for the binding signal in the assay with AGO2 L192P, in the assay with AGO2 A367P and with AGO2 T357M were 0.458 fold enrichment over input, 0.188 fold enrichment over input and 0.663 fold enrichment over input, respectively.

B2: ACGTCCTG (ssRNA)
RNA 1: GAGUUCUACAGUCCGACGAUCCCAACACGUCCUGCACCUGGAAUUCUCGGGUGCCAA
RNA 2: UGGAGUGUGACAAUGGUGUUUG
DNA 1: GATCGTCGGACTGTAGAACTC
DNA 2: TTGGCACCCGAGAATTCCA
modifications: constant regions annealed to DNA blockers; guide miR-122 5' phosphate
In the case of B2, the binding signal is 0.312 fold enrichment over input in the assay with AGO2 L192P, 0.143 fold enrichment over input with AGO2 A367P and 0.434 fold enrichment over input with AGO2 T357M.

B3: GTATCCTA (ssRNA)
RNA 1: GAGUUCUACAGUCCGACGAUCCCAACGUAUCCUACACCUGGAAUUCUCGGGUGCCAA
RNA 2: UGGAGUGUGACAAUGGUGUUUG
DNA 1: GATCGTCGGACTGTAGAACTC
DNA 2: TTGGCACCCGAGAATTCCA
modifications: constant regions annealed to DNA blockers; guide miR-122 5' phosphate
As for B3, the binding signal was 0.448 fold enrichment over input in the assay with AGO2 L192P, 0.17 fold enrichment over input with AGO2 A367P, 0.563 fold enrichment over input in the assay with AGO2 T357M and 0.121 fold enrichment over input in the assay with AGO2 F182del.

B4: ATGTTTTG (ssRNA)
RNA 1: GAGUUCUACAGUCCGACGAUCCCAACAUGUUUUGCACCUGGAAUUCUCGGGUGCCAA
RNA 2: UGGAGUGUGACAAUGGUGUUUG
DNA 1: GATCGTCGGACTGTAGAACTC
DNA 2: TTGGCACCCGAGAATTCCA
modifications: constant regions annealed to DNA blockers; guide miR-122 5' phosphate
Regarding B4, the figures for the binding signal with AGO2 L192P, with AGO2 A367P and with AGO2 T357M were 0.387 fold enrichment over input, 0.134 fold enrichment over input and 0.541 fold enrichment over input, respectively.

B5: GTGTTTCA (ssRNA)
RNA 1: GAGUUCUACAGUCCGACGAUCCCAACGUGUUUCACACCUGGAAUUCUCGGGUGCCAA
RNA 2: UGGAGUGUGACAAUGGUGUUUG
DNA 1: GATCGTCGGACTGTAGAACTC
DNA 2: TTGGCACCCGAGAATTCCA
modifications: constant regions annealed to DNA blockers; guide miR-122 5' phosphate
B5: the binding signal was 0.477 fold enrichment over input with AGO2 L192P, 0.178 fold enrichment over input with AGO2 A367P and 0.587 fold enrichment over input with AGO2 T357M.

B6: GTGTTTTA (ssRNA)
RNA 1: GAGUUCUACAGUCCGACGAUCCCAACGUGUUUUACACCUGGAAUUCUCGGGUGCCAA
RNA 2: UGGAGUGUGACAAUGGUGUUUG
DNA 1: GATCGTCGGACTGTAGAACTC
DNA 2: TTGGCACCCGAGAATTCCA
modifications: constant regions annealed to DNA blockers; guide miR-122 5' phosphate
Regarding B6, the binding signal with AGO2 L192P is 0.467 fold enrichment over input; with AGO2 A367P it was 0.167 fold enrichment over input; in the assay with AGO2 T357M it was 0.565 fold enrichment over input.

B7: ACGCCTTG (ssRNA)
RNA 1: GAGUUCUACAGUCCGACGAUCCCAACACGCCUUGCACCUGGAAUUCUCGGGUGCCAA
RNA 2: UGGAGUGUGACAAUGGUGUUUG
DNA 1: GATCGTCGGACTGTAGAACTC
DNA 2: TTGGCACCCGAGAATTCCA
modifications: constant regions annealed to DNA blockers; guide miR-122 5' phosphate
Take B7: the binding signal with AGO2 L192P was 0.367 fold enrichment over input; in the assay with AGO2 A367P, 0.164 fold enrichment over input; in the assay with AGO2 T357M, 0.54 fold enrichment over input.

B8: ATGCCCCG (ssRNA)
RNA 1: GAGUUCUACAGUCCGACGAUCCCAACAUGCCCCGCACCUGGAAUUCUCGGGUGCCAA
RNA 2: UGGAGUGUGACAAUGGUGUUUG
DNA 1: GATCGTCGGACTGTAGAACTC
DNA 2: TTGGCACCCGAGAATTCCA
modifications: constant regions annealed to DNA blockers; guide miR-122 5' phosphate
As for B8, the values for the binding signal with AGO2 L192P, in the assay with AGO2 A367P and with AGO2 T357M were 0.377 fold enrichment over input, 0.134 fold enrichment over input and 0.489 fold enrichment over input, respectively.

B9: GTGTCCTA (ssRNA)
RNA 1: GAGUUCUACAGUCCGACGAUCCCAACGUGUCCUACACCUGGAAUUCUCGGGUGCCAA
RNA 2: UGGAGUGUGACAAUGGUGUUUG
DNA 1: GATCGTCGGACTGTAGAACTC
DNA 2: TTGGCACCCGAGAATTCCA
modifications: constant regions annealed to DNA blockers; guide miR-122 5' phosphate
B9: the binding signal with AGO2 L192P was 0.451 fold enrichment over input; with AGO2 A367P it was 0.158 fold enrichment over input; with AGO2 T357M, 0.528 fold enrichment over input.

B10: ACGTTCTA (ssRNA)
RNA 1: GAGUUCUACAGUCCGACGAUCCCAACACGUUCUACACCUGGAAUUCUCGGGUGCCAA
RNA 2: UGGAGUGUGACAAUGGUGUUUG
DNA 1: GATCGTCGGACTGTAGAACTC
DNA 2: TTGGCACCCGAGAATTCCA
modifications: constant regions annealed to DNA blockers; guide miR-122 5' phosphate
Turning to B10, the binding signal with AGO2 L192P is 0.434 fold enrichment over input; with AGO2 A367P, 0.184 fold enrichment over input; with AGO2 T357M, 0.53 fold enrichment over input; in the assay with AGO2 F182del, 0.195 fold enrichment over input.

B11: GTACTTTA (ssRNA)
RNA 1: GAGUUCUACAGUCCGACGAUCCCAACGUACUUUACACCUGGAAUUCUCGGGUGCCAA
RNA 2: UGGAGUGUGACAAUGGUGUUUG
DNA 1: GATCGTCGGACTGTAGAACTC
DNA 2: TTGGCACCCGAGAATTCCA
modifications: constant regions annealed to DNA blockers; guide miR-122 5' phosphate
As for B11, the binding signal in the assay with AGO2 L192P is 0.446 fold enrichment over input; with AGO2 A367P it was 0.161 fold enrichment over input; in the assay with AGO2 T357M, 0.636 fold enrichment over input.
